According to PubChem BioAssay (NCATS):
Inconclusive results are not listed. Entries that show only a call come without a potency. Calls of active or inactive are those of the source. Calls come from the whole dose curve; as a rule, active = well fitted cell-killing curve with a large enough effect; inconclusive = small, poorly fitted or top-dose-only effect; inactive = flat fitted curve, though single readings scatter.

experiment: Cellular viability qHTS for adrenocortical cancer (ACC) cell line NCI-H295R (AID 1963990); settings: CellTiter-Glo ATP luminescence, 48 h; series mostly up to 46.1 µM; note: nearly all actives have a fitted effect of over 60% in size
How it was run: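 IC50 and maximal efficacy derive from four-parameter logistic modelling of titration curves, with reads scaled between DMSO-only wells (0%) and doxorubicin hydrochloride (100% inhibition). Compounds spanned up to 46 uM over 48 h.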

SMILES | Potency
C[N+](C)(C)CCOC(=O)CCC(=O)OCC[N+](C)(C)C | inactive
CC12CC3CC(C)(C1)CC(N)(C3)C2 | inactive
NCCS | inactive
Oc1ccccc1C=NCc1ccccc1 | inactive
O=C1NC(O)CCN1[C@@H]1O[C@H](CO)[C@H](O)[C@H]1O (stereo not given in full) | inactive
